Results from PubChem BioAssay AID1159580 (chemical genetic matrix, 2015).
About 2,000 (36%) of roughly 5,500 compounds were called active. Roughly 18% stayed inconclusive and do not appear here. Rule as the data show it: active = normalized growth mostly below about 0.91 (no sharp cut-off); inconclusive = no clear call, values can overlap the other calls; inactive = mostly above about 0.92. This is one part of the list.

Experiment: chemical genetic growth profiling, strain panel (AID 1159580);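 also: tested at 20 µM; growth read once vehicle control cultures reached saturation at 30 °C; 1 = growth at the plate median or of vehicle wells; lower values mean less growth of the strain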
Settings: growth OD

Measured: normalized growth

O=C(O)c1cc(=O)c2c(OCC(O)COc3cccc4oc(C(=O)O)cc(=O)c34)cccc2o1
inactive: S. cerevisiae deletion strains, locus YKL009W, strain mrt4, hits give low values 1.01 | S. cerevisiae deletion strains, locus YKL068W, hits give low values 1.01 | S. cerevisiae deletion strains, locus YKL085W, strain MDH1 (second series), hits give low values 1.03 | S. cerevisiae deletion strains, locus YKL085W, strain MDH1, hits give low values 1.03 | S. cerevisiae deletion strains, locus YKL160W, strain elf1, hits give low values 0.972 | S. cerevisiae deletion strains, locus YKL190W, strain CNB1, hits give low values 1 | S. cerevisiae deletion strains, locus YKR001C, strain vps1, hits give low values 1.02 | S. cerevisiae deletion strains, locus YKR026C, strain gcn3, hits give low values 0.968 | S. cerevisiae deletion strains, locus YKR091W, strain srl3, hits give low values 0.983 | S. cerevisiae deletion strains, locus YLL001W, strain dnm1, hits give low values 0.935 | S. cerevisiae deletion strains, locus YLL026W, hits give low values 0.991 | S. cerevisiae deletion strains, locus YLL041C, strain sdh2, hits give low values 0.973 | S. cerevisiae deletion strains, locus YLR027C, strain aat2, hits give low values 0.983 | S. cerevisiae deletion strains, locus YLR039C, strain RIC1, hits give low values 1 | S. cerevisiae deletion strains, locus YLR058C, strain SHM2, hits give low values 1.01 | S. cerevisiae deletion strains, locus YLR102C, strain apc9, hits give low values 1.02 | S. cerevisiae deletion strains, locus YLR113W, strain HOG1, hits give low values 0.998 | S. cerevisiae deletion strains, locus YLR221C, strain rsa3, hits give low values 1.02 | S. cerevisiae deletion strains, locus YLR258W, strain gsy2, hits give low values 0.983 | S. cerevisiae deletion strains, locus YLR262C, strain YPT6 (second series), hits give low values 0.933 | S. cerevisiae deletion strains, locus YLR262C, strain YPT6, hits give low values 1.05 | S. cerevisiae deletion strains, locus YLR268W, strain sec22, hits give low values 1.04 | S. cerevisiae deletion strains, locus YLR320W, strain mms22, hits give low values 0.985 | S. cerevisiae deletion strains, locus YLR330W, strain CHS5, hits give low values 1.01 | S. cerevisiae deletion strains, locus YLR342W, strain FKS1 (second series), hits give low values 1.01 | S. cerevisiae deletion strains, locus YLR342W, strain FKS1, hits give low values 0.95 | S. cerevisiae deletion strains, locus YLR357W, strain rsc2, hits give low values 1.01 | S. cerevisiae deletion strains, locus YLR370C, strain arc18, hits give low values 0.974 | S. cerevisiae deletion strains, locus YLR371W, strain rom2, hits give low values 1.02 | S. cerevisiae deletion strains, locus YLR384C, strain iki3, hits give low values 0.961 | S. cerevisiae deletion strains, locus YLR418C, strain cdc73, hits give low values 1.02 | S. cerevisiae deletion strains, locus YML016C, strain PPZ1, hits give low values 1.01 | S. cerevisiae deletion strains, locus YML032C, strain rad52, hits give low values 1.02 | S. cerevisiae deletion strains, locus YML120C, strain ndi1, hits give low values 0.966 | S. cerevisiae deletion strains, locus YML124C, strain tub3, hits give low values 1.01 | S. cerevisiae deletion strains, locus YMR058W, strain fet3, hits give low values 0.967 | S. cerevisiae deletion strains, locus YMR078C, strain ctf18, hits give low values 1.04 | S. cerevisiae deletion strains, locus YMR125W, strain sto1, hits give low values 0.99 | S. cerevisiae deletion strains, locus YMR129W, hits give low values 0.975 | S. cerevisiae deletion strains, locus YMR205C, strain PFK2, hits give low values 0.982 | S. cerevisiae deletion strains, locus YMR223W, strain ubp8, hits give low values 1.03 | S. cerevisiae deletion strains, locus YMR231W, strain pep5, hits give low values 0.971 | S. cerevisiae deletion strains, locus YMR307W, strain GAS1, hits give low values 1.09 | S. cerevisiae deletion strains, locus YNL067W, strain RPL9B, hits give low values 1.01 | S. cerevisiae deletion strains, locus YNL071W, strain lat1, hits give low values 0.989 | S. cerevisiae deletion strains, locus YNL128W, strain TEP1, hits give low values 1.02 | S. cerevisiae deletion strains, locus YNL183C, strain NPR1, hits give low values 0.952 | S. cerevisiae deletion strains, locus YNL209W, strain ssb2, hits give low values 1.01 | S. cerevisiae deletion strains, locus YNL233W, strain BNI4, hits give low values 1.02 | S. cerevisiae deletion strains, locus YNL248C, strain rpa49, hits give low values 1 | S. cerevisiae deletion strains, locus YNL250W, strain rad50, hits give low values 1.07 | S. cerevisiae deletion strains, locus YNL271C, strain bni1, hits give low values 1.03 | S. cerevisiae deletion strains, locus YNL298W, strain CLA4, hits give low values 1.01 | S. cerevisiae deletion strains, locus YNL307C, strain MCK1, hits give low values 1.02 | S. cerevisiae deletion strains, locus YNL322C, strain KRE1 (second series), hits give low values 0.953 | S. cerevisiae deletion strains, locus YNL322C, strain KRE1, hits give low values 1.01 | S. cerevisiae deletion strains, locus YNR049C, strain mso1, hits give low values 0.967 | S. cerevisiae deletion strains, locus YNR052C, strain pop2, hits give low values 1.01 | S. cerevisiae deletion strains, locus YOL006C, strain TOP1, hits give low values 1.01 | S. cerevisiae deletion strains, locus YOL012C, strain htz1 0.937 | S. cerevisiae deletion strains, locus YOL147C, strain pex11, hits give low values 1.03 | S. cerevisiae deletion strains, locus YOR001W, strain rrp6, hits give low values 0.936 | S. cerevisiae deletion strains, locus YOR061W, strain CKA2, hits give low values 1.01 | S. cerevisiae deletion strains, locus YOR069W, strain VPS5, hits give low values 1.01 | S. cerevisiae deletion strains, locus YOR070C, strain gyp1, hits give low values 0.987 | S. cerevisiae deletion strains, locus YOR080W, strain dia2, hits give low values 0.968 | S. cerevisiae deletion strains, locus YOR083W, strain WHI5, hits give low values 0.961 | S. cerevisiae deletion strains, locus YOR106W, strain vam3, hits give low values 0.957 | S. cerevisiae deletion strains, locus YOR136W, strain idh2, hits give low values 1.03 | S. cerevisiae deletion strains, locus YOR144C, strain elg1, hits give low values 1.02 | S. cerevisiae deletion strains, locus YOR184W, strain ser1, hits give low values 1.03 | S. cerevisiae deletion strains, locus YOR231W, strain MKK1, hits give low values 1 | S. cerevisiae deletion strains, locus YOR265W, strain rbl2, hits give low values 0.984 | S. cerevisiae deletion strains, locus YOR270C, strain vph1, hits give low values 0.946 | S. cerevisiae deletion strains, locus YOR290C, strain snf2, hits give low values 1.02 | S. cerevisiae deletion strains, locus YOR316C, strain cot1, hits give low values 1.03 | S. cerevisiae deletion strains, locus YPL051W, strain arl3, hits give low values 0.99 | S. cerevisiae deletion strains, locus YPL055C, strain LGE1, hits give low values 1.01 | S. cerevisiae deletion strains, locus YPL078C, strain atp4, hits give low values 0.933 | S. cerevisiae deletion strains, locus YPL106C, strain sse1, hits give low values 1 | S. cerevisiae deletion strains, locus YPL240C, strain hsp82, hits give low values 1 | S. cerevisiae deletion strains, locus YPL241C, strain CIN2, hits give low values 1.01 | S. cerevisiae deletion strains, locus YPL256C, strain CLN2, hits give low values 1 | S. cerevisiae deletion strains, locus YPR119W, strain clb2, hits give low values 1.03 | S. cerevisiae deletion strains, locus YPR141C, strain kar3, hits give low values 1.03 | S. cerevisiae deletion strains, locus YPR163C, strain tif3, hits give low values 1.02 | S. cerevisiae deletion strains, locus YPR167C, strain met16, hits give low values 1.03 | S. cerevisiae deletion strains, strain wtn01, hits give low values 0.999 | S. cerevisiae strains, strain wild type, hits give low values 1.01
